Assay results published in the supplement of paper PMC9262897, “Low-cost anti-mycobacterial drug discovery using engineered E. coli” (Nature Communications, 2022).
Structures can show the parent of a compound that is named as a salt. ± gives the standard deviation of the averaged measurements.

What was measured:
Assay in all cases: growth (OD600 after 10 h); higher = more growth (less inhibition)
[1] = test system: E. coli TESEC Alr+ wild-type control; conditions: compound 0.1 mM; raw OD600 reference: median of DMSO wells 0.241, cell-free background 0.041
Procedure: (§1)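 TESEC Mtb Alr E. coli, or the Alr+ wild-type control, in 384-well plates with Prestwick library compounds at 0.1 mM and 1% DMSO, across arabinose induction levels of 1E3 to 1E7 nM. Growth is read as OD600 after 10 h at 37 °C in triplicate biological replicates.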

E. coli TESEC Mtb Alr [2] = conditions: compound 0.1 mM
Procedure: as §1

E. coli TESEC Mtb Asd = conditions: compound 0.1 mM
Procedure: (§2)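 TESEC E. coli strains in which the native enzyme is deleted and replaced by arabinose-inducible Mtb Asd, DapB, CysH or TrpD, each grown in its selective medium. Strains were screened against the Prestwick library at 0.1 mM and 1% DMSO in 384-well format at low and high arabinose induction. Growth is read as OD600 after 10 h in triplicate.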

E. coli TESEC Mtb DapB = conditions: compound 0.1 mM
Procedure: as §2

E. coli TESEC Mtb Alr [3] = conditions: compound 0.1 mM; remark: listed apart in the source
Procedure: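 TESEC Mtb Alr E. coli (ΔaraC ΔtolC ΔentC Δalr ΔdadX, arabinose-inducible Mtb Alr) or the Alr+ wild-type control strain, grown in defined M9-fructose medium without D-alanine in 96-well plates with Prestwick library compounds at 0.1 mM and 1% DMSO. Low Alr induction is 0.1 µM arabinose and high induction is 10 mM arabinose.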

[4] = arabinose 1000 nM, raw OD600 reference: median of DMSO wells 0.294, cell-free background 0.041
[5] = arabinose 10000 nM, raw OD600 reference: median of DMSO wells 0.264, cell-free background 0.041
[6] = arabinose 100000 nM, raw OD600 reference: median of DMSO wells 0.201, cell-free background 0.041
[7] = arabinose 1000000 nM, raw OD600 reference: median of DMSO wells 0.193, cell-free background 0.041
[8] = arabinose 10000000 nM, raw OD600 reference: median of DMSO wells 0.146, cell-free background 0.041
[9] = arabinose induction (level): High, raw OD600 reference: median of DMSO wells 0.331, cell-free background 0.041
[10] = arabinose induction (level): Low, raw OD600 reference: median of DMSO wells 0.417, cell-free background 0.041
[11] = arabinose induction (level): High, raw OD600 reference: median of DMSO wells […], cell-free background 0.041
[12] = arabinose induction (level): Low, raw OD600 reference: median of DMSO wells 0.227, cell-free background 0.041
[13] = arabinose 100 nM, raw OD600 reference: median of DMSO wells 0.413, cell-free background 0.052
[14] = arabinose 10000000 nM, raw OD600 reference: median of DMSO wells […], cell-free background 0.052

| SMILES | growth [1] | growth (E. coli TESEC Mtb Alr [2]; [4]) | growth (E. coli TESEC Mtb Alr [2]; [5]) | growth (E. coli TESEC Mtb Alr [2]; [6]) | growth (E. coli TESEC Mtb Alr [2]; [7]) | growth (E. coli TESEC Mtb Alr [2]; [8]) | growth (E. coli TESEC Mtb Asd; [9]) | growth (E. coli TESEC Mtb Asd; [10]) | growth (E. coli TESEC Mtb DapB; [11]) | growth (E. coli TESEC Mtb DapB; [12]) | growth (E. coli TESEC Mtb Alr [3]; [13]) | growth (E. coli TESEC Mtb Alr [3]; [14]) |
| --- | --- | --- | --- | --- | --- | --- | --- | --- | --- | --- | --- | --- |
| Oc1cc(Cl)ccc1Oc1ccc(Cl)cc1Cl [Triclosan] | 0.0414 ± 0.0012 | 0.0413 ± 0.0016 | 0.04137 ± 0.00025 | 0.04127 ± 0.00015 | 0.0423 ± 0.0022 | 0.04107 ± 0.00021 | 0.0494 ± 0.0062 | 0.04643 ± 0.00015 | 0.0466 ± 0.0004 | 0.0475 ± 0.0016 | 0.052 ± 0.0048 | 0.054 ± 0.001 |
| CC(=O)OC1CN2CCC1CC2 (centres undefined) [Aceclidine Hydrochloride] | 0.257 ± 0.0078 | 0.314 ± 0.0082 | 0.2646 ± 0.0025 | 0.232 ± 0.041 | 0.174 ± 0.0042 | 0.166 ± 0.0076 | 0.22 ± 0.0099 | 0.306 ± 0.013 | 0.204 ± 0.02 | 0.232 ± 0.023 | 0.41 ± 0.007 | 0.359 ± 0.031 |
| C#CCN(C)[C@H](C)Cc1ccccc1 [Selegiline hydrochloride] | 0.251 ± 0.0044 | 0.305 ± 0.015 | 0.283 ± 0.0084 | 0.233 ± 0.026 | 0.185 ± 0.0036 | 0.17 ± 0.004 | 0.291 ± 0.064 | 0.391 ± 0.016 | 0.222 ± 0.018 | 0.219 ± 0.0087 | 0.405 ± 0.017 | 0.342 ± 0.017 |
| O=C(O)CCCc1ccc(N(CCCl)CCCl)cc1 [Chlorambucil] | 0.2478 ± 0.002 | 0.296 ± 0.0033 | 0.263 ± 0.0054 | 0.206 ± 0.0083 | 0.191 ± 0.0081 | 0.135 ± 0.0069 | 0.258 ± 0.086 | 0.288 ± 0.096 | 0.209 ± 0.023 | 0.259 ± 0.023 | 0.429 ± 0.0069 | 0.326 ± 0.016 |
| CC(C)c1cccc(C(C)C)c1O [Propofol] | 0.245 ± 0.0043 | 0.309 ± 0.017 | 0.255 ± 0.0092 | 0.202 ± 0.0052 | 0.175 ± 0.0063 | 0.144 ± 0.0055 | 0.441 ± 0.024 | 0.439 ± 0.03 | 0.212 ± 0.011 | 0.236 ± 0.028 | 0.389 ± 0.01 | 0.328 ± 0.0056 |
| CC(=O)OCC1=C(C(=O)O)N2C(=O)[C@@H](N)[C@H]2SC1 [Cephalosporanic acid, 7-amino] | 0.254 ± 0.0055 | 0.295 ± 0.011 | 0.269 ± 0.008 | 0.22 ± 0.023 | 0.205 ± 0.011 | 0.151 ± 0.0034 | 0.273 ± 0.018 | 0.402 ± 0.086 | 0.187 ± 0.014 | 0.215 ± 0.0044 | 0.408 ± 0.013 | 0.356 ± 0.011 |
| CC(=O)O[C@H]1C[C@@H]2CC[C@@H]3[C@H](CC[C@@]4(C)[C@H]3C[C@H]([N+]3(C)CCCCC3)[C@@H]4OC(C)=O)[C@@]2(C)C[C@@H]1[N+]1(C)CCCCC1 [Pancuronium bromide] | 0.232 ± 0.0035 | 0.318 ± 0.0065 | 0.2563 ± 0.0013 | 0.194 ± 0.021 | 0.168 ± 0.0052 | 0.154 ± 0.0046 | 0.242 ± 0.064 | 0.407 ± 0.014 | 0.191 ± 0.026 | 0.203 ± 0.055 | 0.421 ± 0.026 | 0.349 ± 0.019 |
| COc1ccc(Cc2nccc3cc(OC)c(OC)cc23)cc1OC [Papaverine hydrochloride] | 0.153 ± 0.0032 | 0.199 ± 0.0045 | 0.215 ± 0.0047 | 0.141 ± 0.0019 | 0.087 ± 0.0015 | 0.133 ± 0.0021 | 0.133 ± 0.013 | 0.262 ± 0.035 | 0.148 ± 0.0024 | 0.161 ± 0.0073 | 0.397 ± 0.0098 | 0.22 ± 0.0059 |
| CC(C)(N)Cc1ccccc1 [Phentermine hydrochloride] | 0.232 ± 0.0076 | 0.288 ± 0.017 | 0.273 ± 0.0063 | 0.199 ± 0.033 | 0.193 ± 0.0084 | 0.138 ± 0.0031 | 0.318 ± 0.043 | 0.297 ± 0.017 | 0.206 ± 0.021 | 0.233 ± 0.014 | 0.413 ± 0.014 | 0.36 ± 0.0095 |
| CN(C)[C@@H]1C(=O)C(C(N)=O)=C(O)[C@@]2(O)C(=O)C3=C(O)c4c(O)cccc4[C@@](C)(O)[C@H]3[C@H](O)[C@@H]12 [Oxytetracycline dihydrate] | 0.0451 ± 0.0028 | 0.0424 ± 0.00089 | 0.0418 ± 0.00081 | 0.044 ± 0.0021 | 0.0421 ± 0.0003 | 0.04303 ± 0.00012 | 0.0563 ± 0.0015 | 0.0587 ± 0.0032 | 0.0531 ± 0.00076 | 0.0536 ± 0.0012 | 0.0627 ± 0.0022 | 0.0555 ± 0.003 |
| CC(C)C[C@H]1C(=O)N2CCC[C@H]2[C@]2(O)O[C@](NC(=O)[C@@H]3C=C4c5cccc6[nH]c(Br)c(c56)C[C@H]4N(C)C3)(C(C)C)C(=O)N12 [Bromocryptine mesylate] | 0.108 ± 0.0027 | 0.112 ± 0.058 | 0.108 ± 0.0015 | 0.187 ± 0.12 | 0.0887 ± 0.025 | 0.191 ± 0.013 | 0.208 ± 0.056 | 0.117 ± 0.047 | 0.236 ± 0.07 | 0.229 ± 0.018 | 0.401 ± 0.0088 | 0.323 ± 0.067 |
| CNC(=O)Oc1ccc2c(c1)[C@]1(C)CCN(C)[C@@H]1N2C [Eserine hemisulfate salt] | 0.229 ± 0.0049 | 0.289 ± 0.0076 | 0.251 ± 0.003 | 0.203 ± 0.025 | 0.184 ± 0.0065 | 0.139 ± 0.008 | 0.328 ± 0.037 | 0.408 ± 0.048 | 0.187 ± 0.015 | 0.206 ± 0.0057 | 0.409 ± 0.017 | 0.366 ± 0.01 |
| C[N+]1(C)[C@@H]2CC[C@H]1C[C@@H](OC(=O)C(CO)c1ccccc1)C2 (some centres undefined) [Methylatropine nitrate] | 0.232 ± 0.013 | 0.283 ± 0.017 | 0.247 ± 0.0037 | 0.206 ± 0.0059 | 0.2 ± 0.007 | 0.14 ± 0.0059 | 0.286 ± 0.02 | 0.438 ± 0.022 | 0.199 ± 0.028 | 0.229 ± 0.0072 | 0.391 ± 0.011 | 0.355 ± 0.012 |
| C[C@]12CC[C@@H](O)C[C@H]1CC[C@@H]1[C@@H]2CC[C@]2(C)C(=O)CC[C@@H]12 [3-alpha-Hydroxy-5-beta-androstan-17-one] | 0.129 ± 0.0054 | 0.135 ± 0.0032 | 0.114 ± 0.0066 | 0.131 ± 0.015 | 0.0604 ± 0.00044 | 0.0824 ± 0.00098 | 0.118 ± 0.0061 | 0.171 ± 0.018 | 0.122 ± 0.0084 | 0.135 ± 0.013 | 0.354 ± 0.027 | 0.0844 ± 0.0097 |
| C#C[C@]1(O)CC[C@H]2[C@@H]3CCC4=CC(=O)CC[C@]4(C)[C@H]3CC[C@@]21C [Ethisterone] | 0.237 ± 0.0043 | 0.28 ± 0.01 | 0.2589 ± 0.0022 | 0.21 ± 0.015 | 0.172 ± 0.0021 | 0.1381 ± 0.001 | 0.344 ± 0.057 | 0.41 ± 0.063 | 0.179 ± 0.0098 | 0.219 ± 0.02 | 0.408 ± 0.0092 | 0.39 ± 0.055 |
| C=CC[C@]1(O)CC[C@H]2[C@@H]3CCC4=CC(=O)CCC4=C3C=C[C@@]21C [Altrenogest] | 0.132 ± 0.0045 | 0.16 ± 0.0073 | 0.167 ± 0.0079 | 0.144 ± 0.0049 | 0.0767 ± 0.0035 | 0.118 ± 0.005 | 0.148 ± 0.027 | 0.126 ± 0.021 | 0.148 ± 0.002 | 0.162 ± 0.006 | 0.376 ± 0.0056 | 0.134 ± 0.011 |
| CCn1cc(C(=O)O)c(=O)c2cc3c(cc21)OCO3 [Oxolinic acid] | 0.0726 ± 0.0019 | 0.05577 ± 0.00049 | 0.0509 ± 0.00026 | 0.0646 ± 0.0014 | 0.0934 ± 0.0036 | 0.123 ± 0.0027 | 0.156 ± 0.011 | 0.149 ± 0.011 | 0.194 ± 0.0098 | 0.208 ± 0.054 | 0.0698 ± 0.0013 | 0.0582 ± 0.0011 |
